# From paper PMC7862700, “An all-to-all approach to the identification of sequence-specific readers for epigenetic DNA modifications on cytosine”
# Key:
# Test in all cases: DAPPL (digital affinity profiling via proximity ligation, sequencing); 10 mM Tris-HCl pH 7.5, 50 mM NaCl, 1 mM DTT, 4% glycerol, room temperature, 30 min; GST-TFs on glutathione beads, 16-mer random dsDNA library, 0.1% formaldehyde crosslink after washing; high values mean tight binding
# FEV = biological target: T1, FEV (Homo sapiens, UniProt Q99581 1-238); conditions: protein: recombinant; tags: N-terminal GST; dsDNA, one strand shown
# T1 sequence: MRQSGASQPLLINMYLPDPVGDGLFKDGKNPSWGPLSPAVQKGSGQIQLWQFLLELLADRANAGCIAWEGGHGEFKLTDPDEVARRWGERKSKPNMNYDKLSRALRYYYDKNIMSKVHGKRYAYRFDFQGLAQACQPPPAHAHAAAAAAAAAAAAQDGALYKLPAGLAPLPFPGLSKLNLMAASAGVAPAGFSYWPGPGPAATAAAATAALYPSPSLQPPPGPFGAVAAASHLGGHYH
# In short: (§1)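 The binding signal reported is, for every hexamer, its read frequency for a factor over its read frequency for the tag-only sample. Reads came from pools of yeast-expressed, GST-fused human transcription factors on glutathione beads, barcoded with DNA and mixed with that sample, which were incubated with 200 nmole of a random double-stranded 16-mer DNA library in Tris/NaCl/DTT/glycerol buffer at room temperature for 30 min. After washing, the pools were crosslinked with 0.1% formaldehyde, proximity-ligated with BsaI/T4 ligase for 1 h at 37 °C, PCR-amplified and sequenced on an Illumina NextSeq500.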
# ETV5 = ETV5 (Homo sapiens, UniProt P41161 1-510); conditions: protein: recombinant; tags: N-terminal GST; dsDNA, one strand shown
# In short: as §1
# HSF1 = HSF1 (Homo sapiens, UniProt Q00613 1-529); conditions: protein: recombinant; tags: N-terminal GST; chain copies: 3; dsDNA, one strand shown
# In short: as §1
# SPIC = biological target: T2, SPIC (Homo sapiens, UniProt Q8N5J4 1-248); conditions: protein: recombinant; tags: N-terminal GST; dsDNA, one strand shown
# T2 sequence: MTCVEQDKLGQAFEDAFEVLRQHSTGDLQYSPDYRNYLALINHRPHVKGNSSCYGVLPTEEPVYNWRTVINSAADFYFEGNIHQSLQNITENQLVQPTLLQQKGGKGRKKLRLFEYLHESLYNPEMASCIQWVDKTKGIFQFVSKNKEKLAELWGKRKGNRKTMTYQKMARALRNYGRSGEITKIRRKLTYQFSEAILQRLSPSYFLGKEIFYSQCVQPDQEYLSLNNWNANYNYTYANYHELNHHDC
# In short: as §1
# ELF4 = ELF4 (Homo sapiens, UniProt Q99607 1-663); conditions: protein: recombinant; tags: N-terminal GST; dsDNA, one strand shown
# In short: as §1
# ELK4 = biological target: T3, ELK4 (Homo sapiens, UniProt P28324-2 1-405); conditions: protein: recombinant; tags: N-terminal GST; dsDNA, one strand shown
# T3 sequence: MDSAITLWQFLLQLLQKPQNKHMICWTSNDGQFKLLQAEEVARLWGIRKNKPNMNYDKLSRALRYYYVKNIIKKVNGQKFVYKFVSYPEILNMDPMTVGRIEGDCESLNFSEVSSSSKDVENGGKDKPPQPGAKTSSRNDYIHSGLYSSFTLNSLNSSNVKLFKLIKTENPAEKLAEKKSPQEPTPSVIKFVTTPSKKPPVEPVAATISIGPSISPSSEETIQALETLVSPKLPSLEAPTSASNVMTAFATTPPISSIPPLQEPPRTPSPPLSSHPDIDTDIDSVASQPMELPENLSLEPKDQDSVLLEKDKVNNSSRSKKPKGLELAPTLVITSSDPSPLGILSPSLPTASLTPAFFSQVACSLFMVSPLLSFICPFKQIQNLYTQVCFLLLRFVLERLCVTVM
# In short: as §1
# ETV2 = biological target: T4, ETV2 (Homo sapiens, UniProt O00321 1-342); conditions: protein: recombinant; tags: N-terminal GST; dsDNA, one strand shown
# T4 sequence: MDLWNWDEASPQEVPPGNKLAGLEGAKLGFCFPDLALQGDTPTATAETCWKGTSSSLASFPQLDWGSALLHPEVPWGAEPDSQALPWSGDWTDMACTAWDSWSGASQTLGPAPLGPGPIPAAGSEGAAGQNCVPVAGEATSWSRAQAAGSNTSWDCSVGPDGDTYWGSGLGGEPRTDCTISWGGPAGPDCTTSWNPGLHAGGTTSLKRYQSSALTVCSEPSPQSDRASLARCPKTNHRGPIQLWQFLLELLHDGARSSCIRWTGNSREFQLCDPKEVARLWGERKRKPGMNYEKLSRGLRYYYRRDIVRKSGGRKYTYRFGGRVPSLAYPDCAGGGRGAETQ
# In short: as §1
# ELF3 = biological target: T5, ELF3 (Homo sapiens, UniProt P78545 1-371); conditions: protein: recombinant; tags: N-terminal GST; dsDNA, one strand shown
# T5 sequence: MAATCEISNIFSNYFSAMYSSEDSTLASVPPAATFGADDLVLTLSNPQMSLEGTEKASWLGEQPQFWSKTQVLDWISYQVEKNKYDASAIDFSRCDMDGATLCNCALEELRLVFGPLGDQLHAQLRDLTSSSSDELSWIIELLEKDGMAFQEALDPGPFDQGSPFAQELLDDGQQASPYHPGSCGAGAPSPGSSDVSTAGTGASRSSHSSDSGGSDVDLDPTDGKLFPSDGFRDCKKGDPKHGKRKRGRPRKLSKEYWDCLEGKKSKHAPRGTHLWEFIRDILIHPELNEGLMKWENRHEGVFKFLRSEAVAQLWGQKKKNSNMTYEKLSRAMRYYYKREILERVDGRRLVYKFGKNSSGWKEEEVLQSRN
# In short: as §1
# CRX = CRX (Homo sapiens, UniProt O43186 1-299); conditions: protein: recombinant; tags: N-terminal GST; dsDNA, one strand shown
# In short: as §1
# ETV1 = ETV1 (Homo sapiens, UniProt P50549 1-477); conditions: protein: recombinant; tags: N-terminal GST; dsDNA, one strand shown
# In short: as §1
# ERF = biological target: T6, ERF (Homo sapiens, UniProt P50548 1-548); conditions: protein: recombinant; tags: N-terminal GST; dsDNA, one strand shown
# T6 sequence: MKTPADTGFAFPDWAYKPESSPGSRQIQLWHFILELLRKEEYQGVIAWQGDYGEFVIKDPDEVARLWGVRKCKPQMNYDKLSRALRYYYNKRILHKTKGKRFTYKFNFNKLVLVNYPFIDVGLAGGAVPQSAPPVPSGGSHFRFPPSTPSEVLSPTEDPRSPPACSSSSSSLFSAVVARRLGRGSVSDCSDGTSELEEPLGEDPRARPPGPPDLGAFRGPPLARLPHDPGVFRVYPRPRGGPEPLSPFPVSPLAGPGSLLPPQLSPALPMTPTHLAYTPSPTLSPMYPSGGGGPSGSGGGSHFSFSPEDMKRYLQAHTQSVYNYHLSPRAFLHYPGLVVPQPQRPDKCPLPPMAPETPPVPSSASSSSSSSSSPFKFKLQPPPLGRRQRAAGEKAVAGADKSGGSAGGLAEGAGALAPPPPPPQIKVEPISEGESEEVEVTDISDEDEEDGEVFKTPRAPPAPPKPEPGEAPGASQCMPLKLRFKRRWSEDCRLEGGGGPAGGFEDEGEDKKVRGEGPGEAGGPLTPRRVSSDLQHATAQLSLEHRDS
# In short: as §1
# ETV3L = biological target: T7, ETV3L (Homo sapiens, UniProt Q6ZN32 1-361); conditions: protein: recombinant; tags: N-terminal GST; dsDNA, one strand shown
# T7 sequence: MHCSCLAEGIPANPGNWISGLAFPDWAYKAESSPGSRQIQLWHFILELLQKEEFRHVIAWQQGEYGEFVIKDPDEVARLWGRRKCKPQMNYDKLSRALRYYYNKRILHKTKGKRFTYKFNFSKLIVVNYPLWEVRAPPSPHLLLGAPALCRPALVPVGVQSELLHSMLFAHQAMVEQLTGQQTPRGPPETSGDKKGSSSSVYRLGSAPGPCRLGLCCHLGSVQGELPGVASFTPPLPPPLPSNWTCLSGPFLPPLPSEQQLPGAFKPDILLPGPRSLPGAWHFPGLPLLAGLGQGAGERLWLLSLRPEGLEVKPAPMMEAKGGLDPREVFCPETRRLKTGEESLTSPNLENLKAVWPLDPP
# In short: as §1
# ETS2 = biological target: T8, ETS2 (Homo sapiens, UniProt P15036 1-469); conditions: protein: recombinant; tags: N-terminal GST; dsDNA, one strand shown
# T8 sequence: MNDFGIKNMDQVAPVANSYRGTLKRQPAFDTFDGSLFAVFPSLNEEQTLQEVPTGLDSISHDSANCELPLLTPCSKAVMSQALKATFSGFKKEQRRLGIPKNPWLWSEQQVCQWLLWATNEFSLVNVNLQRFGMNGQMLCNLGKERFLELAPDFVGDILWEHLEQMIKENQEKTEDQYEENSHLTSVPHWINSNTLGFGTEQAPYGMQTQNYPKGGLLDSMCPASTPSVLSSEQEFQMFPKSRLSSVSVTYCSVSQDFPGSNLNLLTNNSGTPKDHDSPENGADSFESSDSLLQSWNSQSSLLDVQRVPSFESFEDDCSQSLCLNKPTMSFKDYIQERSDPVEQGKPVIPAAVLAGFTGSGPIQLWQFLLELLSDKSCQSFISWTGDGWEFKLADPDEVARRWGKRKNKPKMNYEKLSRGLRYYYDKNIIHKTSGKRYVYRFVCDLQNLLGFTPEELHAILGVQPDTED
# In short: as §1
# SPDEF = biological target: T9, SPDEF (Homo sapiens, UniProt O95238 1-335); conditions: protein: recombinant; tags: N-terminal GST; dsDNA, one strand shown
# T9 sequence: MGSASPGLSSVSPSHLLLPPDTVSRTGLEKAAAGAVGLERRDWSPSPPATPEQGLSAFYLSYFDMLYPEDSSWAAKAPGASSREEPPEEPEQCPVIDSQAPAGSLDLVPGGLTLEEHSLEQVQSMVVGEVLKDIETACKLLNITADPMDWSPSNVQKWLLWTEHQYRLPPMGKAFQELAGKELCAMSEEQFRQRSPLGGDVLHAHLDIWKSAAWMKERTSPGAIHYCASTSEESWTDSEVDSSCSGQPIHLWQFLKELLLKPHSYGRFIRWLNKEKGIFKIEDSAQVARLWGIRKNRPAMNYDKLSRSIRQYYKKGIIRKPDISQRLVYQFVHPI
# In short: as §1
# ETV7 = biological target: T10, ETV7 (Homo sapiens, UniProt Q9Y603 1-341); conditions: protein: recombinant; tags: N-terminal GST; dsDNA, one strand shown
# T10 sequence: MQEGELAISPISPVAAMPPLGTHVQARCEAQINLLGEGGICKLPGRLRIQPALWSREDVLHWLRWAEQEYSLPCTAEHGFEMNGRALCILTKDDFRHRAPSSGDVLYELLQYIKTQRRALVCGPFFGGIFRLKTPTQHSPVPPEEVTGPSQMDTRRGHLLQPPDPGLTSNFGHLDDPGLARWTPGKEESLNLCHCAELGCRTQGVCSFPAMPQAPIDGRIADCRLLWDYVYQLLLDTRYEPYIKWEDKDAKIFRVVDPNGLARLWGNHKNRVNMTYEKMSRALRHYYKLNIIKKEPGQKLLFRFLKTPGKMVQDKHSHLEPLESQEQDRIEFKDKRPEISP
# In short: as §1
# ELF5 = biological target: T11, ELF5 (Homo sapiens, UniProt Q9UKW6-2 1-255); conditions: protein: recombinant; tags: N-terminal GST; dsDNA, one strand shown
# T11 sequence: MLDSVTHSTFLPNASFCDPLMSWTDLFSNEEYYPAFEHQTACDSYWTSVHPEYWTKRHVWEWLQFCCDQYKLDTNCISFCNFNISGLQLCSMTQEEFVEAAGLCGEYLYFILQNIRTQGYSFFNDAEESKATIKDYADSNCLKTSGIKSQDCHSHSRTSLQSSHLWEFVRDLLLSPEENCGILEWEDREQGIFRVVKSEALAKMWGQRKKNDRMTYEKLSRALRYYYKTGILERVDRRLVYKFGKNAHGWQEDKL
# In short: as §1
# ETV3 = biological target: T12, ETV3 (Homo sapiens, UniProt P41162-2 1-143); conditions: protein: recombinant; tags: N-terminal GST; dsDNA, one strand shown
# T12 sequence: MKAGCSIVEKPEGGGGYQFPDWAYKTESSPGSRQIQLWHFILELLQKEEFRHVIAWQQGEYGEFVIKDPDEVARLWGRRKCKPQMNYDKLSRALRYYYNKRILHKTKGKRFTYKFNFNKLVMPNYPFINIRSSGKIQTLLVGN
# In short: as §1
# ETV6 = ETV6 (Homo sapiens, UniProt P41212 1-452); conditions: protein: recombinant; tags: N-terminal GST; dsDNA, one strand shown
# In short: as §1
# Chain of HSF1 (Q00613 whole entry): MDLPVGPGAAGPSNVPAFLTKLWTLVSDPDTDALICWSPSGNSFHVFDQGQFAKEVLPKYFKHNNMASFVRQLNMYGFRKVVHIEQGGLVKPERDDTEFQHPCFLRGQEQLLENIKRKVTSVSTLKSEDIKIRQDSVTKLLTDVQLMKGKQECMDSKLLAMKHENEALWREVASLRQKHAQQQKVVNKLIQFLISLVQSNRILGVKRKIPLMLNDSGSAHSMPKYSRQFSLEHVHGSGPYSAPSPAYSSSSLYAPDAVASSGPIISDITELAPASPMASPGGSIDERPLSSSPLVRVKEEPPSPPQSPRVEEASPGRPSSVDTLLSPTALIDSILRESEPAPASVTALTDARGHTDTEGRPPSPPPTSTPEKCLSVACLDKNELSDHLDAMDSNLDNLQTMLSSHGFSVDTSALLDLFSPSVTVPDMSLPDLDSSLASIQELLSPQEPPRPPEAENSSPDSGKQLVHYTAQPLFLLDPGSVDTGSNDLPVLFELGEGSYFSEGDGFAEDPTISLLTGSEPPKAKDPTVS
# Chain of ETV1 (P50549 whole entry): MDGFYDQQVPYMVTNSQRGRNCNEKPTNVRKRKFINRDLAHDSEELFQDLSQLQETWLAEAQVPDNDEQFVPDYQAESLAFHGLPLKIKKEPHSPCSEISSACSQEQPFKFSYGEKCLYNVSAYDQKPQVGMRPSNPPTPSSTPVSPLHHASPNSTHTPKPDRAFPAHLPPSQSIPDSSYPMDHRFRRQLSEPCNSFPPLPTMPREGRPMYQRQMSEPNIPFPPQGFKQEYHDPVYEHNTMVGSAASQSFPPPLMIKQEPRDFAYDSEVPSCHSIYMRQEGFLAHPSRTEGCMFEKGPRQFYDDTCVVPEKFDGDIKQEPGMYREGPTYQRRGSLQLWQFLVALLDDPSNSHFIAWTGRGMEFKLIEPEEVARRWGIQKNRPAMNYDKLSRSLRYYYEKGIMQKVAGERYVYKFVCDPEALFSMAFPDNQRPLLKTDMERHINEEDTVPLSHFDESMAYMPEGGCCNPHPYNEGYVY
# Chain of CRX (O43186 whole entry): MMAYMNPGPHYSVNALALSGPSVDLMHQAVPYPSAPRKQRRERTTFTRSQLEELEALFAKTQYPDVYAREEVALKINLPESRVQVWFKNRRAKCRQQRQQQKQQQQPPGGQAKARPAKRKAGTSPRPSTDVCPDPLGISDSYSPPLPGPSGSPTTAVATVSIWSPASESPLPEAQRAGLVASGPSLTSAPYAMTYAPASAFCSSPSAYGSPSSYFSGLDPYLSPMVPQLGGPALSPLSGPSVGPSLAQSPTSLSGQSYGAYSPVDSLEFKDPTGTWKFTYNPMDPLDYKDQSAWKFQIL
# Chain of ETV5 (P41161 whole entry): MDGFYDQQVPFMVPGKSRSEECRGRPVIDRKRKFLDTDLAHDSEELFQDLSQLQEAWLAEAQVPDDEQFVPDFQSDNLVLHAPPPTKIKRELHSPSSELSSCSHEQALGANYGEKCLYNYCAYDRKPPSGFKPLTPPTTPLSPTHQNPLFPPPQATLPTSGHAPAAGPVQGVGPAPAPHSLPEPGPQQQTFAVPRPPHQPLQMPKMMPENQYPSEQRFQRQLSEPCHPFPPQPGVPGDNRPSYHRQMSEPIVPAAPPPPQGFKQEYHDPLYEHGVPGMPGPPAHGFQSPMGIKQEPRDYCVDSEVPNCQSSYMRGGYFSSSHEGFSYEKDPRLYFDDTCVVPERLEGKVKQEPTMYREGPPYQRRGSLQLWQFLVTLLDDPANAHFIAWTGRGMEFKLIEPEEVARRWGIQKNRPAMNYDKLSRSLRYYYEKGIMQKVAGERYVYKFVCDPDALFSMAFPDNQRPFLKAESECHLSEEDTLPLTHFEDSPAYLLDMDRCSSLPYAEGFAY
# Chain of ETV6 (P41212 whole entry): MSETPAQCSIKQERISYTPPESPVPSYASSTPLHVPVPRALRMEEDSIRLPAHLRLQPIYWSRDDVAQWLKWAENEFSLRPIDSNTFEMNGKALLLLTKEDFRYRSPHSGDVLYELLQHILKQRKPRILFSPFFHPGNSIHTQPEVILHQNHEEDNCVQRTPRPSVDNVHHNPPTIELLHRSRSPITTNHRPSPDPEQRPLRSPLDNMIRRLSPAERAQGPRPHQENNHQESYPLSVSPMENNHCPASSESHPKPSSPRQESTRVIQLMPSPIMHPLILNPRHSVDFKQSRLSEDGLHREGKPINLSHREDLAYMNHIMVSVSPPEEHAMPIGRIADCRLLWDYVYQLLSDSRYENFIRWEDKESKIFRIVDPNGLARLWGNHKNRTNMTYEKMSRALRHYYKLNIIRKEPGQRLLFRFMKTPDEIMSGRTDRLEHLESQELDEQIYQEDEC
# Chain of ELF4 (Q99607 whole entry): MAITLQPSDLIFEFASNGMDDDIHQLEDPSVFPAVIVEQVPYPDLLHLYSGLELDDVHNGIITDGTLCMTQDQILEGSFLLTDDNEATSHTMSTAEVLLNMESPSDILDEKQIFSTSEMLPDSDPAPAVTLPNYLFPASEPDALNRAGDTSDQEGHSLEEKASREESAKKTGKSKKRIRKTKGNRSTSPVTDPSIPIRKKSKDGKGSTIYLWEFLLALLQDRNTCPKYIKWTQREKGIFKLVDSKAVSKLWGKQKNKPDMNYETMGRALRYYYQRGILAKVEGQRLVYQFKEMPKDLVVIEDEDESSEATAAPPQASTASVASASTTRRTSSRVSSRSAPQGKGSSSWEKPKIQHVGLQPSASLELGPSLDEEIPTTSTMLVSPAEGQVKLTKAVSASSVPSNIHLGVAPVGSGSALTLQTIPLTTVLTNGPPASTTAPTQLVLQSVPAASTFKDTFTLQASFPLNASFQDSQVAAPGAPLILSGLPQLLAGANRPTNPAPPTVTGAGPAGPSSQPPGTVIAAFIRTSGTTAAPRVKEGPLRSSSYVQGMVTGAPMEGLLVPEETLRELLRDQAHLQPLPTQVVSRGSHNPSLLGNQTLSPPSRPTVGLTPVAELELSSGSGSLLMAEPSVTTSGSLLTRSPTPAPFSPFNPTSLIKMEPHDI
sequence,measurement,setting,value
ACCTAC,binding signal,FEV,"1.17 fold enrichment (6-mer frequency, TF over GST control)"
same,binding signal,ETV5,"1.13 fold enrichment (6-mer frequency, TF over GST control)"
same,binding signal,HSF1,"1.07 fold enrichment (6-mer frequency, TF over GST control)"
same,binding signal,SPIC,"1.13 fold enrichment (6-mer frequency, TF over GST control)"
same,binding signal,ELF4,"1.24 fold enrichment (6-mer frequency, TF over GST control)"
same,binding signal,ELK4,"1.22 fold enrichment (6-mer frequency, TF over GST control)"
same,binding signal,ETV2,"1.23 fold enrichment (6-mer frequency, TF over GST control)"
same,binding signal,ELF3,"1.29 fold enrichment (6-mer frequency, TF over GST control)"
same,binding signal,CRX,"1.02 fold enrichment (6-mer frequency, TF over GST control)"
same,binding signal,ETV1,"1.23 fold enrichment (6-mer frequency, TF over GST control)"
same,binding signal,ERF,"1.17 fold enrichment (6-mer frequency, TF over GST control)"
same,binding signal,ETV3L,"1.26 fold enrichment (6-mer frequency, TF over GST control)"
same,binding signal,ETS2,"1.2 fold enrichment (6-mer frequency, TF over GST control)"
same,binding signal,SPDEF,"1.17 fold enrichment (6-mer frequency, TF over GST control)"
same,binding signal,ETV7,"1.09 fold enrichment (6-mer frequency, TF over GST control)"
same,binding signal,ELF5,"1.29 fold enrichment (6-mer frequency, TF over GST control)"
same,binding signal,ETV3,"1.25 fold enrichment (6-mer frequency, TF over GST control)"
same,binding signal,ETV6,"1.32 fold enrichment (6-mer frequency, TF over GST control)"
